Source: PubChem
PGC1a acetyl inh – modulators of PGC1a acetylation; U2OS PGC1a acetylation, AlphaScreen anti-acetyl-lysine; with virally co-expressed GCN5 acetyltransferase; hit rate 0.17% among 350,000; inhibition, % at 15.6 µM;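 active = every replicate shows inhibition of at least 40%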;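 also: 0% = neutral control wells and 100% = positive control wells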
INS-1E GSIS act – GLuc luminescence reporter in INS-1E cells, primary screen for activators of glucose-dependent secretion of insulin; INS-1E GLuc reporter insulin secretion, 2-3 h; activation, % at 16.6 µM; hit rate 0.61% among 370,000; AID 743287;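 active = lowest replicate activation of at least 40%, so every replicate reaches that level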;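 also: 0% = median of neutral control wells and 100% = median of IBMX positive control wells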
NSD2 inh – inhibitors of human histone methyltransferase NSD2; O96028; NSD2 peptide methylation, AlphaScreen, 120 min; inhibition, % at 12.5 µM; hit rate 0.54% among 310,000; AID 743445; in the data active = inhibition above about 50%
HIV Env fusion – HIV envelope-mediated fusion inhibition. HeLa-JRFL Env/CEM21 cell fusion, luciferase. inhibition, % at 12.3 µM. hit rate 1.1% among 360,000;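 active = mean replicate inhibition score of at least 50 and every replicate individually at or above 50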;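 also: 0% = plate neutral controls and 100% = maraviroc near 300 nM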
MLL AF4-AF9 inh – MLL-AF4/AF9 protein interaction inhibition; P42568; AlphaScreen, biotin-AF4 peptide binding to FLAG-AF9; inhibition, % at 10 µM; hit rate 0.47% among 350,000; AID 651704;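 active = every replicate reaching a set inhibition limit, whatever the replicate mean, cut at about 25% in these data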;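 also: 0% = plate neutral control median and 100% = total signal loss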
An asterisk follows results filed as active; · = no result given; [ ] = another dose, or the depositor's remark. Rows were chosen to be rich in hits. Some 2.1% of all compounds tested hit in one or more screens of this group.

SMILES | PGC1a acetyl inh | INS-1E GSIS act | NSD2 inh | HIV Env fusion | MLL AF4-AF9 inh
Cc1ncc(CO)c(/C=N/NC(=O)c2cc(Br)ccc2O)c1O | 11 | 1 | 4 | 13 | 28*
C/C=C1\COC(C(=O)NCc2ccccc2)(C(F)(F)F)C=C1C=C(C)C (stereo not given) | · | 112* | · | 4 | 5
Cc1ccc(-n2nc(C)c(NC(=O)CCl)c2C)cc1 | 16 | 19 | 0 | -127 | ·
CN(C1CCS(=O)(=O)C1)S(=O)(=O)c1ccccc1 (stereo not given) | 4 | 1 | -1 | 10 | -1
O=C(NC(c1ccc(F)cc1)c1ccc2ccccc2n1)C1CCN(Cc2cccc(C(F)(F)F)c2)CC1 (stereo not given) | -10 | · | 17 | 75* | 4
CCN1C[C@@H]2[C@@H]3C(=O)N(Cc4ccccc4)C(=O)[C@@H]3[C@](Cc3ccccc3)(C1=O)N2C(=O)c1ccc(C(C)(C)C)cc1 | · | -16 | · | 4 | 3
O=C(NCCN1CCCC1)c1ccc(Cn2c(=S)[nH]c3cc4c(cc3c2=O)OCO4)cc1 | 1 | · | 2 | -52 | ·
CCCN1C[C@@H](C)[C@H](OC)CN(C)C(=O)c2ccc(NC(=O)c3cccc(F)c3)cc2OC[C@@H]1C | -15 | 5 | · | · | 45*
COc1ncnc2c1sc1nc(-c3ccccc3)c3c(c12)CCCC3 | · | 0 | -4 | -22 | ·
COc1ccc(CC(N)c2csc(NC(=O)Nc3ccccc3Oc3ccccc3)n2)cc1 (stereo not given) | · | 11 | 19 | 100* | 5
COc1ccc([C@@H]2[C@@H]3C(=O)N(C(C)(C)C)C(=O)[C@@H]3[C@]3(Cc4ccc(Cl)cc4)C(=O)N(c4cccc(C)c4)C(=O)N23)cc1 | 8 | -17 | · | 90* | 2
COc1ccccc1-c1nnc(SCC(=O)NCc2c(C)c(Cl)cc(C(C)C)c2O)o1 | -15 | -26 | -2 | 86* | -38
CCCCCCCCCCOC(=O)Cn1c(COc2ccc(Cl)cc2)[n+](C)c2ccccc21 | · | 207* | 7 | 24 | 42*
COc1cccc(OC)c1C(=O)OCC(=O)NCCCc1ccccc1 | -9 | -5 | -5 | 1 | -3
COc1ccccc1CN1[C@@H](CO)[C@@H]2c3ccccc3N(C(=O)c3cccnc3)C[C@@H]21 | 7 | 5 | · | · | 44*
CCN(CC)S(=O)(=O)c1ccc(NC(=O)COC(=O)c2c[nH]c(=O)[nH]c2=O)cc1 | 0 | 11 | -4 | 14 | -2
O=C(Cc1cccs1)N1CCCC(c2nc3c(nnn3Cc3ccc(F)cc3)c(=O)[nH]2)C1 (stereo not given) | -21 | 12 | 0 | -23 | ·
Cc1ccc(Oc2nc3c(c(=O)n(Cc4ccccc4F)c(=O)n3C)n2C)cc1 | · | -17 | 1 | 56* | ·
O=C1/C(=C/C=C/c2ccco2)SC(=S)N1NS(=O)(=O)c1ccccc1 | 2 | -2 | 119* | -11 | -3
CC(C)c1ccc(/C=N/NC(=O)c2ccc(-n3cnnn3)cc2)cc1 | -10 | 8 | -1 | -5 | 1
C[C@H](CO)N1C[C@H](C)[C@H](CN(C)S(=O)(=O)c2ccccc2F)Oc2ncc(/C=C/c3ccccc3)cc2C1=O | -8 | -9 | · | 71*[16.7 µM] | 5
C[C@@H]1CN([C@@H](C)CO)S(=O)(=O)c2ccc(-c3ccc(C(=O)N(C)C)cc3)cc2O[C@@H]1CN(C)C(=O)C1CCCCC1 | 3 | -2 | · | 19[16.7 µM] | 30*
CCNC(=O)C1CCCN(Cc2ccc(C)c3ccccc23)CC1 (stereo not given) | · | · | 14 | · | ·
Cc1nc2ccccc2c(=O)n1/N=C/c1ccc(N(C)C)cc1 | 8 | 67* | · | -35 | ·
CCc1nc2c(OCc3ccccc3C)cccn2c1N(C)C(=O)c1ccco1 | 1 | 61* | 10 | -9 | 2
SMILES | PGC1a acetyl inh | INS-1E GSIS act | NSD2 inh | HIV Env fusion | MLL AF4-AF9 inh
O=C(CN1CCCCC1)Nc1ccccc1 | 4 | · | -1 | -29 | ·
Cc1ccc(S(=O)(=O)N2C[C@@H]3CCCC[C@@H]3[C@@H](C)[C@H]2c2cn(Cc3ccccc3)c3ncccc23)cc1 | -5 | 5 | · | 70* | 1
O=C(NCc1ccc(F)cc1)C1(c2cccs2)CCOCC1 | · | -2 | -3 | · | -40
CN(C)CCCNC(=O)/C(=C\c1ccc(-c2ccc(Br)cc2)o1)NC(=O)c1ccccc1 | -17 | · | 4 | -12 | 29*
COc1ccccc1NC(=O)C(C)OC(=O)CCCN=C1NS(=O)(=O)c2ccccc21 (stereo not given) | · | 17 | -1 | 9 | 6
O=S(=O)(NCC[C@@H]1CC[C@@H](NS(=O)(=O)c2ccccc2Cl)[C@H](CO)O1)c1ccc(Cl)cc1 | 1 | -22 | · | 57*[16.7 µM] | -1
COc1ccc(CCNC(=O)C(=O)NN=C2CCCCCCC2)cc1OC | 4 | 59* | 0 | 9 | -4
COc1ccccc1/C=C/CN1CCCC(CCC(=O)NCc2ccc(F)c(F)c2)C1 (stereo not given) | -1 | -13 | -1 | 63* | 8
CCCCNC(=O)C1c2ccccc2OCC(=O)N1CCCN1CCOCC1 (stereo not given) | · | 6 | · | -65 | 2
C/C(Cl)=C\Cn1c(N2CCCC2)nc2c1c(=O)[nH]c(=O)n2C | 11 | 49* | -2 | · | ·
CSc1ccc(CN(C)C(=O)c2cccc(S(=O)(=O)N3CCN(Cc4ccccc4)CC3)c2)cc1 | · | -45 | 3 | 69* | 2
C[C@@H]1CN([C@@H](C)CO)C(=O)c2cc(C#CCc3ccccc3)cnc2O[C@@H]1CN(C)C(=O)C1CCC1 | -1 | 29 | · | -15[16.7 µM] | 0
C[C@H](CO)N1C[C@H](C)[C@H](CN(C)S(=O)(=O)c2ccccc2)Oc2cc(-c3cccc(F)c3)ccc2S1(=O)=O | 3 | -24 | · | 83*[16.7 µM] | -1
CC(=O)c1nn(-c2ccc(Cl)cc2)cc1C(=O)c1ccc(C)cc1 | 6 | · | 2 | -6 | -2
C[C@H](CO)N1C[C@H](C)[C@@H](CN(C)S(=O)(=O)c2ccccc2)Oc2cc(-c3cccc(F)c3)ccc2S1(=O)=O | -18 | -9 | · | 18[16.7 µM] | 1
COc1ccccc1OCC(=O)Nc1ncc(C)s1 | 1 | 3 | -1 | · | -1
O=[N+]([O-])c1nn(-c2ccc3c(c2)OCCO3)n(O)c1=NC1CCCCC1 | 2 | · | 8 | -60 | ·
Cc1cccc(NC(NC(=O)c2cccnc2)C(Cl)(Cl)Cl)c1 (stereo not given) | -1 | · | -4 | 32 | ·
CN1CCN(C2=C(NS(=O)(=O)c3ccccc3)C(=O)c3ccccc3C2=O)CC1 | · | · | 48 | · | ·
CC/C(O)=C1\C(=O)CC(c2ccccc2)CC1=NC(C)C (stereo not given) | · | 63* | -2 | -3 | ·
Cc1nnsc1NC(=O)OCc1ccc(Cl)cc1Cl | -4 | · | 11 | · | ·
CCCc1nc(N)sc1C(=O)OCC | 19 | 112* | 0 | · | ·
C/C=C/c1ccc(OCCN2C(=O)NC(C)(C)C2=O)c(OC)c1 | -12 | 44* | 0 | · | ·
O=C(COc1ncnc2ccccc12)Nc1cccc(S(=O)(=O)N2CCOCC2)c1 | · | 1 | -1 | -6 | ·
Cc1ccc(Nc2c([N+](=O)[O-])ccc3nonc23)c(C)c1 | · | 11 | 1 | -3 | 5
